The values below come from ChEMBL document CHEMBL3433997, “St. Jude Leishmania screening dataset” (2016).

For one test, the target named is Solute carrier family 2, facilitated glucose transporter member 1 (Homo sapiens) (UniProt P11166). Kind of test: ST_JUDE_LEISH: Cytotoxicity at 2uM final concentration against transgenic Leishmania Mexicana promastigotes LmGLUT1 that are glucose transport deficient and complemented with the human glucose transporter GLUT1. Activity is measured by DNA content using SYBR green in vitro. The test is classed as functional.
Solute carrier family 2, facilitated glucose transporter member 1 (Homo sapiens), sequence (P11166 whole entry): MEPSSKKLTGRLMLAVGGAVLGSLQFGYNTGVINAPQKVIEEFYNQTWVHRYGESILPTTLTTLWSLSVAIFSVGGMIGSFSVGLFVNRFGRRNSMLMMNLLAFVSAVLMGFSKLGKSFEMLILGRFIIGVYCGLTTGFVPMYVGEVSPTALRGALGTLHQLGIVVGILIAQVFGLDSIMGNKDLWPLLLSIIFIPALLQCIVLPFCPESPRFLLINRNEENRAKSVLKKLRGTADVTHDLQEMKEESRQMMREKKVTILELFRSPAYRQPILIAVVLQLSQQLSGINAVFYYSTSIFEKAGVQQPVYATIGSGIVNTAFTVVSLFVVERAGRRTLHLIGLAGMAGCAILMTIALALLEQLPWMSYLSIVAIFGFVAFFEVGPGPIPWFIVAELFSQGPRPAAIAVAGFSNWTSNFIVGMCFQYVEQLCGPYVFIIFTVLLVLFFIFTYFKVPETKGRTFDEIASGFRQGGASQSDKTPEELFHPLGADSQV
One may read the inhibition as the relative decrease from the control value, in per cent. On to `COc1cccc(NC(=O)[C@H](C)n2c(=O)[nH]c3ccccc3c2=O)c1`, for which the inhibition worked out at 10.9%.

Consider `CC(C)(O)CC(C)(C)c1cc(Cl)ccc1O`, for which the inhibition is 6.46%.

With `O=C(NC1CCC1)C1CCN(C(c2ccc(Cl)cc2)c2ccc(Cl)cc2)CC1`, the inhibition is -0.62%.

Take `CN1CCCC(CN2CCN(Cc3cccc(-c4ccc(-c5nc6ccccc6[nH]5)cc4)c3)CC2)C1` (stereo not given): the inhibition worked out at 7.48%.

As to `CCCCCN1CCCN(Cc2cccc(NC(=O)c3ccc4ccccc4c3)c2)CC1`, the inhibition worked out at 4.56%.

Consider `O=C(Nc1ccc(Cl)cc1)Nc1ccc(OCC(O)CN2CCCCC2)cc1` (stereo not given), for which the inhibition is 7.33%.

Turning to `CCn1c(SCc2ccccc2)nc2c1c(=O)[nH]c(=O)n2C`, the inhibition is -0.07%.

On to `Cc1nnsc1C(=O)Nc1ccc(-c2cccc(-c3nc4cccc(C)c4[nH]3)c2)cc1`, for which the inhibition came out at 3.57%.

Take `CCCCCCC(C)c1cc(O)c2c(c1)OC(C)(C)C=C2c1ccncc1` (stereo not given): the inhibition came out at 1.01%.

For `CN(C)CCOc1ccc(/C(=C(/CCCn2ccnc2)c2ccccc2)c2ccc(O)cc2)cc1`, the inhibition is 4.25%.

Turning to `Cc1cccc2nc(-c3ccc(-c4ccc(CN5CCCCC5CO)cc4)cc3)[nH]c12` (stereo not given), the inhibition was 27.8%.

As to `N#Cc1ccccc1S(=O)(=O)N1CCCC(CNC(=O)[C@H](CC2CCCCC2)NC(=O)c2cc3ccccc3s2)C1` (stereo not given in full), the inhibition is 1.08%.

Regarding `NC(=O)NC(=O)C=Cc1ccco1`, the inhibition was found to be 0.54%.

For the compound `O=c1cc(NCCCNC2CCCc3c2ccc2ccccc32)[nH]c2ccccc12` (stereo not given), the inhibition worked out at 4.07%.

Take `C[C@@H](Oc1cc(-n2cnc3cc(SCCN4CCN(C)CC4)ccc32)sc1C(N)=O)c1ccccc1Cl`: the inhibition amounted to 35.4%.

Regarding `CCn1c(-c2nonc2N)nc2cnc(Oc3cccc(NC(=O)c4ccc(OCCN5CCCCC5)cc4)c3)cc21`, the inhibition was 17.2%.

For the compound `Cc1cc(OCC2CCN(c3ncc(C(=O)Nc4ccccc4)cc3Cl)CC2)ccc1F`, the inhibition was 1.05%.

For the compound `CC(C)c1ccc(C2CCN(CCCCNC(=O)c3ccc(NC(=O)c4ccc(C(F)(F)F)cc4)cc3)CC2)c(O)c1`, the inhibition is 4.75%.

As for `Cn1cncc1C(=O)Nc1cccc(-c2csc(-c3nc4ccccc4[nH]3)c2)c1`, the inhibition was determined as 2.44%.

Turning to `CCC(C)c1ccc(NC(=O)Nc2ccnc3ccccc23)cc1` (stereo not given), the inhibition amounted to 2.93%.

Regarding `CCN(CC)CCNC(=O)c1ccc(NC(=O)c2cn(-c3ccccc3)nc2-c2cccs2)cc1`, the inhibition is 5.46%.

For the compound `CS(=O)(=O)NCCCNCc1ccc(-c2ccc(-c3nc4cc(C(F)(F)F)ccc4[nH]3)s2)cc1`, the inhibition came out at 1.6%.

Consider `N#Cc1ccc(-c2ccc(C(=O)NC3CCN(CCN4CCC(c5cn(CCOC6CCCCO6)c6ccccc56)CC4)CC3)cc2)cc1` (stereo not given), for which the inhibition was 14.4%.

Regarding `Cc1ccccc1OCCCN1CCN(CC(c2ccc(F)cc2)N2CCN(C(C)C)CC2)CC1` (stereo not given), the inhibition is 13.1%.

Regarding `Cc1cc(C(=O)Nc2ccc3c(c2)CCN3C2CCN(Cc3ccc4nsnc4c3)C2)no1` (stereo not given), the inhibition worked out at 3.24%.

For `CN(C(=O)c1ccc(Br)cc1)c1ccccc1[N+](=O)[O-]`, the inhibition was -1.57%.

With `COc1ccc2nccc(C(=O)NC3CCC(CCN4CCc5cc(C#N)ccc5C4)CC3)c2c1` (stereo not given), the inhibition was determined as 7.23%.

For `CN1CCN(c2cc(-c3cccc(C(F)(F)F)c3)nc(-c3ccncc3)n2)CC1`, the inhibition worked out at 2.69%.

Turning to `COc1ccc(C2(CNCC(O)c3cccc([N+](=O)[O-])c3)CCCC2)cc1OC` (stereo not given), the inhibition was determined as 2.7%.

For the compound `COc1ccc(C2CCN(CCN3CCC(NC(=O)c4cccc(-c5ccncc5)c4)CC3)CC2)c(OC)c1`, the inhibition was 1.32%.

As for `COc1ccc(CCn2c(=N)c(C(=O)NC3CCCC3)cc3c(=O)n4ccccc4nc32)cc1`, the inhibition amounted to 7.26%.

On to `CC(C)C[C@H](NC(=O)c1cc2ccccc2s1)C(=O)N[C@H]1CCN(Cc2ccc(OCCN3CCNCC3)c3ccccc23)C1`, for which the inhibition is -0.59%.

With `COc1ccc2cc(C(C)NC3CCN(c4cccc(NC(=O)c5ccncc5)c4)CC3)ccc2c1` (stereo not given), the inhibition worked out at 0.03%.

Turning to `Cc1cc(N[C@@H](Cc2ccccc2)C(=O)NCCOc2ccccc2)nc(NCCc2cccs2)n1`, the inhibition came to 8.11%.

In the case of `Cc1cccc(NC(=O)c2ccc(C(=O)NC3CCN(CC4CCCCC4)CC3)cc2)c1`, the inhibition came out at 4.08%.

`CCCN(CCC)CCCCC(C)Nc1c2ccc(Cl)cc2nc2ccc(OC)cc12` (stereo not given): the inhibition was 8.02%.

Consider `Cn1cccc1C(=O)C(=O)Nc1ccc(-c2ccc(-c3nc4cc(F)ccc4[nH]3)cc2)cc1`, for which the inhibition was 8.15%.

`Cc1cccc(C)c1C1CCN(C2CCC(NC(=O)/C=C/c3ccccc3)CC2)CC1` (stereo not given): the inhibition worked out at 5.77%.

As to `COc1ccc([N+](=O)[O-])cc1N(Cc1ccccc1-c1ccccc1)S(=O)(=O)c1ccc(C(F)(F)F)cc1`, the inhibition amounted to 3.87%.

Regarding `COc1ccc(CCNCCCCCCNCCCc2ccc(Cl)cc2)cc1OC`, the inhibition amounted to 4.72%.

In another test the target is Hexose transporter 1 (Plasmodium falciparum) (UniProt O97467). Kind of test: ST_JUDE_LEISH: Cytotoxicity at 2uM final concentration against transgenic Leishmania Mexicana promastigotes LmPfHT that are glucose transport deficient and complemented with the Plasmodium falciparum hexose transporter. Activity is measured by DNA content using SYBR green in vitro. Type of test: functional.
Take `COc1cccc(NC(=O)[C@H](C)n2c(=O)[nH]c3ccccc3c2=O)c1`: the inhibition was determined as 14.1%.

`CC(C)(O)CC(C)(C)c1cc(Cl)ccc1O`: the inhibition was found to be 5.76%.

`O=C(NC1CCC1)C1CCN(C(c2ccc(Cl)cc2)c2ccc(Cl)cc2)CC1`: the inhibition was found to be 1.93%.

Take `CN1CCCC(CN2CCN(Cc3cccc(-c4ccc(-c5nc6ccccc6[nH]5)cc4)c3)CC2)C1` (stereo not given): the inhibition stood at 9.12%.

As to `CCCCCN1CCCN(Cc2cccc(NC(=O)c3ccc4ccccc4c3)c2)CC1`, the inhibition is 4.49%.

As to `O=C(Nc1ccc(Cl)cc1)Nc1ccc(OCC(O)CN2CCCCC2)cc1` (stereo not given), the inhibition was 8.27%.

Take `CCn1c(SCc2ccccc2)nc2c1c(=O)[nH]c(=O)n2C`: the inhibition was -0.05%.

Turning to `Cc1nnsc1C(=O)Nc1ccc(-c2cccc(-c3nc4cccc(C)c4[nH]3)c2)cc1`, the inhibition was 2.94%.

Turning to `CCCCCCC(C)c1cc(O)c2c(c1)OC(C)(C)C=C2c1ccncc1` (stereo not given), the inhibition was -0.62%.

As for `CN(C)CCOc1ccc(/C(=C(/CCCn2ccnc2)c2ccccc2)c2ccc(O)cc2)cc1`, the inhibition was found to be 6.01%.

Turning to `Cc1cccc2nc(-c3ccc(-c4ccc(CN5CCCCC5CO)cc4)cc3)[nH]c12` (stereo not given), the inhibition is 31.6%.

On to `N#Cc1ccccc1S(=O)(=O)N1CCCC(CNC(=O)[C@H](CC2CCCCC2)NC(=O)c2cc3ccccc3s2)C1` (stereo not given in full), for which the inhibition was found to be 2.15%.

Regarding `NC(=O)NC(=O)C=Cc1ccco1`, the inhibition was 1.9%.

For the compound `O=c1cc(NCCCNC2CCCc3c2ccc2ccccc32)[nH]c2ccccc12` (stereo not given), the inhibition turned out to be 4.85%.

For the compound `C[C@@H](Oc1cc(-n2cnc3cc(SCCN4CCN(C)CC4)ccc32)sc1C(N)=O)c1ccccc1Cl`, the inhibition came to 40.9%.

In the case of `CCn1c(-c2nonc2N)nc2cnc(Oc3cccc(NC(=O)c4ccc(OCCN5CCCCC5)cc4)c3)cc21`, the inhibition was determined as 28.1%.

Turning to `Cc1cc(OCC2CCN(c3ncc(C(=O)Nc4ccccc4)cc3Cl)CC2)ccc1F`, the inhibition was -2.28%.

`CC(C)c1ccc(C2CCN(CCCCNC(=O)c3ccc(NC(=O)c4ccc(C(F)(F)F)cc4)cc3)CC2)c(O)c1`: the inhibition stood at 3.96%.

As for `Cn1cncc1C(=O)Nc1cccc(-c2csc(-c3nc4ccccc4[nH]3)c2)c1`, the inhibition came to 3.44%.

Take `CCC(C)c1ccc(NC(=O)Nc2ccnc3ccccc23)cc1` (stereo not given): the inhibition amounted to 6.23%.

Take `CCN(CC)CCNC(=O)c1ccc(NC(=O)c2cn(-c3ccccc3)nc2-c2cccs2)cc1`: the inhibition came to 4.01%.

With `CS(=O)(=O)NCCCNCc1ccc(-c2ccc(-c3nc4cc(C(F)(F)F)ccc4[nH]3)s2)cc1`, the inhibition turned out to be 2.03%.

As for `N#Cc1ccc(-c2ccc(C(=O)NC3CCN(CCN4CCC(c5cn(CCOC6CCCCO6)c6ccccc56)CC4)CC3)cc2)cc1` (stereo not given), the inhibition is 6.81%.

With `Cc1ccccc1OCCCN1CCN(CC(c2ccc(F)cc2)N2CCN(C(C)C)CC2)CC1` (stereo not given), the inhibition is 12.5%.

For the compound `Cc1cc(C(=O)Nc2ccc3c(c2)CCN3C2CCN(Cc3ccc4nsnc4c3)C2)no1` (stereo not given), the inhibition amounted to 2.32%.

Take `CN(C(=O)c1ccc(Br)cc1)c1ccccc1[N+](=O)[O-]`: the inhibition was -1.07%.

With `COc1ccc2nccc(C(=O)NC3CCC(CCN4CCc5cc(C#N)ccc5C4)CC3)c2c1` (stereo not given), the inhibition is 5.23%.

As for `CN1CCN(c2cc(-c3cccc(C(F)(F)F)c3)nc(-c3ccncc3)n2)CC1`, the inhibition is 4.44%.

Turning to `COc1ccc(C2(CNCC(O)c3cccc([N+](=O)[O-])c3)CCCC2)cc1OC` (stereo not given), the inhibition worked out at 4.72%.

Regarding `COc1ccc(C2CCN(CCN3CCC(NC(=O)c4cccc(-c5ccncc5)c4)CC3)CC2)c(OC)c1`, the inhibition amounted to 0.37%.

As for `COc1ccc(CCn2c(=N)c(C(=O)NC3CCCC3)cc3c(=O)n4ccccc4nc32)cc1`, the inhibition turned out to be 9.43%.

For the compound `CC(C)C[C@H](NC(=O)c1cc2ccccc2s1)C(=O)N[C@H]1CCN(Cc2ccc(OCCN3CCNCC3)c3ccccc23)C1`, the inhibition is -2.98%.

`COc1ccc2cc(C(C)NC3CCN(c4cccc(NC(=O)c5ccncc5)c4)CC3)ccc2c1` (stereo not given): the inhibition was -0.06%.

As to `Cc1cc(N[C@@H](Cc2ccccc2)C(=O)NCCOc2ccccc2)nc(NCCc2cccs2)n1`, the inhibition came out at 7.52%.

As to `Cc1cccc(NC(=O)c2ccc(C(=O)NC3CCN(CC4CCCCC4)CC3)cc2)c1`, the inhibition is 7.67%.

Consider `CCCN(CCC)CCCCC(C)Nc1c2ccc(Cl)cc2nc2ccc(OC)cc12` (stereo not given), for which the inhibition is 8.65%.

As to `Cn1cccc1C(=O)C(=O)Nc1ccc(-c2ccc(-c3nc4cc(F)ccc4[nH]3)cc2)cc1`, the inhibition was -0.07%.

Consider `Cc1cccc(C)c1C1CCN(C2CCC(NC(=O)/C=C/c3ccccc3)CC2)CC1` (stereo not given), for which the inhibition was found to be 5.67%.

As to `COc1ccc([N+](=O)[O-])cc1N(Cc1ccccc1-c1ccccc1)S(=O)(=O)c1ccc(C(F)(F)F)cc1`, the inhibition worked out at 5.68%.

As to `COc1ccc(CCNCCCCCCNCCCc2ccc(Cl)cc2)cc1OC`, the inhibition came to 2.45%.
